Source: PubChem BioAssay AID651813 (National Center for Advancing Translational Sciences (NCATS), 2012)
The whole screen tested about 2,100 compounds, of which about 1,100 (52%) were called active. Another 27% or so got no clear call; they are omitted. The call rests on the fitted dose curve; in most records, active means well fitted inhibition curve with a large enough effect; inconclusive means small, poorly fitted or top-dose-only effect; inactive means no such curve, though single readings can be large or run the other way. So high a share suggests a set chosen from earlier hits. Some of the results follow.

molecular target: DNA dC->dU-editing enzyme APOBEC-3G (Homo sapiens) (UniProt Q9HC16); experiment: qHTS for inhibitors of Vif-A3G interactions: Cherry picks counterscreen; settings: HeLa A3G-eYFP + Vif (tagged APOBEC3G with the HIV-1 protein that degrades it), eYFP fluorescence, 24 h;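 further: hits raise yellow fluorescence by blocking Vif-driven A3G-eYFP degradation; nearly all actives have a fitted effect of over 70% in size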;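 on max response: max response given as percent of control signal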
Sequence (Q9HC16 whole entry, looked up): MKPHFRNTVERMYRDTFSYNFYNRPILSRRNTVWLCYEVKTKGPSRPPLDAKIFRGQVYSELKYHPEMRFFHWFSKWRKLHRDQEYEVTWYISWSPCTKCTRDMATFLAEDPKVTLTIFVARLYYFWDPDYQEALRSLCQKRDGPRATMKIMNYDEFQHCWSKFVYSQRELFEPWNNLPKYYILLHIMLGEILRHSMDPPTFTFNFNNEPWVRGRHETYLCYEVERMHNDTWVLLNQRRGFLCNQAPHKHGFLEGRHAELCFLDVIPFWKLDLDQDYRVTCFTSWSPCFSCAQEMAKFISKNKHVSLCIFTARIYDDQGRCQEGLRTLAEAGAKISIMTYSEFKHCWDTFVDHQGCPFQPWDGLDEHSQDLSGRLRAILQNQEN
Outline: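 HeLa cells stably expressing A3G-eYFP and Vif were treated for 24 h at 37 deg C with compounds at several concentrations; yellow fluorescence (Ex 488 nm, Em 500-530 nm) read by Acumen Explorer, MG132 as positive control.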
Potency means the concentration at half of the fitted maximal effect.

Compound | Potency | max response
CCCCCCc1cc2cc(-c3nnc(-c4ccccc4O)o3)c(=O)oc2cc1O | – | 54.5% (inactive)
CCCN1CCc2c(sc(NC(=O)c3ccc(S(=O)(=O)N4CCN(C(=O)OCC)CC4)cc3)c2C(N)=O)C1 | 23.1 µM (active) | –
Cc1ccc(-c2cc(-c3ccco3)c3c(N)c(C(=O)NN)oc3n2)cc1 | 23.1 µM (active) | –
O=C(/C=C/c1ccco1)N1CCc2ccccc21 | – | -19.9% (inactive)
CCCOc1ccccc1C1CC(=O)NC2=C1C(=O)CCC2 (stereo not drawn) | 6.27 µM (active) | –
Cc1cc(C)n(-c2nnc3n2N=C(c2c[nH]c4ccccc24)CS3)n1 | 6.27 µM (active) | –
COc1ccc(NC(=O)C2(C)Cc3c(-c4cccc(NC(C)=O)c4)ccnc3O2)cn1 (stereo not drawn) | 1.98 µM (active) | –
COc1cc(/C=C2/SC(=S)N(Cc3ccccc3)C2=O)cc(Cl)c1O | 2.23 µM (active) | –
Cc1ccc(Cn2c(SCc3ccc(C(=O)NC4CCCC4)cc3)nc3ccncc32)cc1 | – | -1.29% (inactive)
Cc1ccc2nc(/C(C#N)=C/c3ccc(O)c(O)c3)[nH]c2c1 | – | 43.5% (inactive)
O=c1[nH]c(CN2CCN(c3ccccc3)CC2)nc2scc(-c3ccccc3)c12 | 9.2 µM (active) | –
COc1ccc(NC(=O)c2cccc3ccccc23)cc1 | 15.8 µM (active) | –
Cc1cc2c(cc(C(=O)OCC(=O)NCc3cccs3)n2C(C)C)o1 | 6.27 µM (active) | –
Cc1cc([N+](=O)[O-])ccc1-c1ccc(/C=N/NC(=O)c2ccc(Br)o2)o1 | 20.6 µM (active) | –
Cc1cc(NC(=O)CSc2nc(-c3cccs3)nc3ccccc23)no1 | 3.53 µM (active) | –
COc1ccc(/C=N/NC(=O)c2ccccc2Cl)cc1CSc1nc2ccccc2s1 | 3.14 µM (active) | –
CCOC(=O)c1cnc(-n2nc(C)cc2C)nc1NNc1cc(C)nc(-c2ccccc2)n1 | – | 14.5% (inactive)
c1ccc(N=NC2=NN(c3ccccc3)CS2)cc1 | – | 20.9% (inactive)
CC(=O)Oc1cccc(N2C(=O)c3cccc4c([N+](=O)[O-])ccc(c34)C2=O)c1 | 15.8 µM (active) | –
Cc1ccc(/C=C2/NC(=O)N(Cc3ccccc3)C2=O)s1 | 20.6 µM (active) | –

Compound | Potency | max response
Oc1sc(C=Nc2ccccc2)c2ccccc12 | 18.4 µM (active) | –
CCN(CC)C(=O)Cn1c(C)c(/C=C/c2cc[n+](C)cc2)c2ccccc21 | 15.8 µM (active) | –
CCN(CC)c1nc2ccccc2nc1C(C#N)C(=O)NCCc1ccccc1 (stereo not drawn) | 13 µM (active) | –
COc1ccc2nc3ccccc3nc2c1NC(=O)c1ccc(Cl)cc1 | 18.4 µM (active) | –
CCc1ccc(NC(=O)c2sc3nc(C)c(C(=O)Nc4ccc(C)cc4C)c(-c4ccco4)c3c2N)cc1 | 23.1 µM (active) | –
Cc1ccc(NC(=O)CSc2n[nH]c(-c3ccccn3)n2)cc1 | – | -4.16% (inactive)
CCCOc1ccc(NC(=O)CC2C(=O)N(c3ccc(OCC)cc3)C(=S)N2C2CC2)cc1 (stereo not drawn) | – | -18.2% (inactive)
O=[N+]([O-])c1cc(Cl)c2cccnc2c1O | – | 30.7% (inactive)
CCOC(=O)c1c(Nc2ccc(Cl)cc2)sc(/C=C2\C=Nc3ccccc32)c1O | 20.6 µM (active) | –
COc1cc(OC)c(OC)cc1/C=C1\Oc2cc(OCC(=O)N3Cc4ccccc4C[C@H]3C(=O)O)ccc2C1=O | 2.06 µM (active) | –
CN(C)c1ccc(/C=C2/C[N+](C)(C)C/C(=C/c3ccc(N(C)C)cc3)C2=O)cc1 | 8.2 µM (active) | –
Cc1ccc(NC(=O)/C=C/c2ccc([N+](=O)[O-])s2)cc1 | 5.17 µM (active) | –
CCCN1CCc2c(sc(NC(=O)c3ccc(S(=O)(=O)N(C)c4ccccc4)cc3)c2C(N)=O)C1 | 14.6 µM (active) | –
CN(C)c1ccc(/C=C(\C#N)c2nc3ccccc3c(=O)[nH]2)cc1 | 0.411 µM (active) | –
COc1ccc(-c2ccc3c(c2)S(=O)(=O)c2cccc(C(=O)NCCOc4ccccc4)c2C3=O)cc1OC | 14 µM (active) | –
COc1ccc(NC2=CC(=O)CC(c3ccccc3)C2)c(OC)c1 (stereo not drawn) | 11.2 µM (active) | –
C/C(CCc1ccc2c(c1)OCO2)=N\NC(=S)NC(C)C | – | 4.06% (inactive)
COc1ccc2c(C)cc(SCC#N)nc2c1 | 18.4 µM (active) | –
CCOC1=C/C(=C/c2c(N)n3nc(-c4ccccc4)sc3nc2=O)C=CC1=O | – | 19.6% (inactive)
COc1cccc(C(=O)Nc2sc3c(c2C#N)CCN(C(C)=O)C3)c1 | 3.96 µM (active) | –

Compound | Potency | max response
CCn1nc(-c2ccccc2)c2nc3ccccc3nc21 | 23.1 µM (active) | –
COc1cc(/C=C2\C(=N)N3N=C(S(C)(=O)=O)SC3=NC2=O)ccc1OC(=O)c1ccco1 | – | 53.1% (inactive)
CCN1C/C(=C/c2cccc([N+](=O)[O-])c2)C(=O)/C(=C/c2cccc([N+](=O)[O-])c2)C1 | 5.59 µM (active) | –
CCOc1cc(C#N)c(NC(=O)c2cccnc2)cc1OCC | 7.04 µM (active) | –
COc1ccc(C2C(C#N)=C(N)Oc3cc(N)ccc32)cc1OC (stereo not drawn) | 9.94 µM (active) | –
Cc1ccc(C(=O)NN(C)c2nc3ccccc3nc2C(F)(F)F)cc1 | 6.27 µM (active) | –
CC(O)CN(CC(C)O)c1ccc2c(c1)Cc1cc([N+](=O)[O-])ccc1-2 (stereo not drawn) | 0.58 µM (active) | –
CC1CCN(c2ccc3c(c2)S(=O)(=O)c2cccc(C(=O)NCc4cccc(F)c4)c2C3=O)CC1 | 14 µM (active) | –
CCOC(=O)Nc1ccc2c3c(cccc13)-c1ccccc1-2 | 2.31 µM (active) | –
N#CC(=Cc1ccccn1)c1nc(-c2ccc(Cl)cc2)cs1 | 6.27 µM (active) | –
CCOC(=O)c1c(C)[nH]c(C(=O)N/N=C/c2cccc(OC)c2)c1C | 15.8 µM (active) | –
CC(C)OC(=O)c1c2c(n3ccccc13)C(=O)c1ccccc1C2=O | 2.59 µM (active) | –
O=C(Nc1nc(-c2ccccn2)cs1)C1CCCC1 | – | -16.3% (inactive)
O=[N+]([O-])c1ccccc1C1Nc2cccc3cccc(c23)N1 | – | 7.07% (inactive)
CCC(=C/c1sc2ccc3ccccc3c2[n+]1C)/C=C1\Sc2ccc3ccccc3c2N1C | – | -21.8% (inactive)
CCn1c(O)c(/C=N/NC(=O)c2ccncc2)c(=O)n(CC)c1=S | – | -1.22% (inactive)
N#C/C(=C\c1ccc(N2CCOCC2)o1)C(=O)NC1CCCCC1 | 17.7 µM (active) | –
CCOC(=O)N1C/C(=C\c2ccccc2)C(=O)/C(=C/c2ccccc2)C1 | 8.86 µM (active) | –
